{
  "source": "PubChem BioAssay (EPA / NIEHS)",
  "note": "The source made the active and inactive calls. Rule for the calls: active = hit-call score of the fitted dose curve at least 0.9, where 1 is the maximum; inactive = score below 0.9.",
  "data": [
    {"assay": "CCTE_Shafer_MEA_dev_per_burst_spike_percent: CCTE's Neural Network Formation Assay for Percent of Spikes in a Burst, Shafer Lab (AID 2284032)", "method": "CCTE_Shafer_MEA_dev assay is conducted using Axion Biosystems 48 well microelectrode array (MEA) plates and Maestro recording system. Each well of the MEA plate contains a grid of 16 microelectrodes embedded in the culture surface. Electrically active cells, such as neurons, can be cultured over the electrodes, and electrical activity in these cells can be recorded extracellularly. The spontaneous firing of neurons is captured from each electrode on a microsecond timescale providing both temporally and spatially precise data. […] The CCTE_Shafer_MEA_dev assay uses primary cultures of rat cortical neurons. Recordings are made on days post-plating 5, 7, 9 and 12. As these cultures mature over time, neural networks develop functional activity and form cohesive networks in which electrical activity can be highly coordinated. CCTE_Shafer_MEA_dev_per_burst_spike_percent is 1 of 19 assay components of the CCTE_Shafer_MEA_dev assay. It measures the percentage of spikes (action potential firings) in a single-electrode burst (temporally-clustered group of spikes) as the total number spikes in bursts divided by the total number of spikes during a recording in a microelectrode array (MEA) using Axion Biosystems Maestro 768 channel amplifier with the AxIS adaptive spike detector. The percent of spikes in bursts is averaged across the actively bursting electrodes to report a well-mean value. To collapse across multiple recordings made on days post-plating 5, 7, 9 and 12, the trapezoidal area-under-the-curve of the component is calculated.Data from the assay component CCTE_Shafer_MEA_dev_per_burst_spike_percent was analyzed into 1 assay endpoint. This assay endpoint, CCTE_Shafer_MEA_dev_per_burst_spike_percent, was analyzed in the negative analysis fitting direction relative to DMSO as the negative control and baseline of activity. Using a type of functional reporter, gain or loss-of-signal activity can be used to understand electrical activity.\nOn the day prior to culture, each well was coated thoroughly with 150 uL of 0.05% polyethyleneimine (PEI, Sigma Cat P3143) in 50 mM HEPES (Sigma Cat H7523) at a pH of 8. The plate was incubated at 37C for one hour. PEI was rinsed out with 500 uL of sterile water three times. Plates were stored at 4C until the day of culture. This culture was plated at a seeding density of 1.5 x 10^5 cells/well on a 48-well MEA plate, prepared as described above. Cells were administered via a 25 uL media/laminin ([…]; Sigma Cat L2020-1MG) drop directly onto the microelectrode array, as adding the cells with the laminin results in better attachment than pre-coating with laminin. After 2 hours, an additional 475 uL of cortical media was added and the cells returned to the incubator. Exposure starts at day 0 of plating and is continued over twelve days of network development until the experiment is terminated. Cells are fed with fresh medium on DIV 5 and 9, following the recordings on those days. The entire volume of media in the well is exchanged and any vehicle or compound treatment is renewed. Complete details are found in OP-NHEERL/ISTD/SBB/TJS/2015-03-r0 (available on request, email shafer.tim@epa.gov). Measurement of the electrical activity is non-invasive, and recordings can be made from the same plate over multiple different days of the culture. In cortical neurons, this allows for the measurement of extracellular action potentials over the period during which networks form in the MEA plate.", "values": [
      {"molecule": "C=CCOC(F)(C(F)(F)F)C(F)(F)F", "outcome": "inactive"},
      {"molecule": "Cc1cc(C(F)(C(F)(F)F)C(F)(F)F)ccc1NC(=O)c1cccc(I)c1C(=O)NC(C)(C)CS(C)(=O)=O", "AC50": "5.5 µM (active)"},
      {"molecule": "CS(=O)(=O)c1ccc(C(=O)C2C(=O)CCCC2=O)c(Cl)c1COCC(F)(F)F", "outcome": "inactive"},
      {"molecule": "NC(=O)c1ccc(N)nc1", "AC50": "5.88 µM (active)"},
      {"molecule": "CC1(C)[C@H](C(=O)O[C@H](C#N)c2cccc(Oc3ccccc3)c2)[C@@H]1/C=C(\\Cl)C(F)(F)F", "AC50": "22.7 µM (active)"},
      {"molecule": "CC(C)[C@@H](Nc1ccc(C(F)(F)F)cc1Cl)C(=O)OC(C#N)c1cccc(Oc2ccccc2)c1", "note": "(stereo not given in full)", "outcome": "inactive"},
      {"molecule": "OC(Cc1ccccc1Cl)(Cn1[nH]cnc1=S)C1(Cl)CC1", "note": "(stereo not given)", "AC50": "50 µM (active)"},
      {"molecule": "FC(F)OCC(F)(F)C(F)(F)F", "outcome": "inactive"},
      {"molecule": "CCOCn1c(-c2ccc(Cl)cc2)c(C#N)c(Br)c1C(F)(F)F", "AC50": "6.04 µM (active)"},
      {"molecule": "CC(=O)C(F)(F)C(F)(F)F", "outcome": "inactive"},
      {"molecule": "CC(F)(F)CC(F)(F)F", "outcome": "inactive"},
      {"molecule": "O=S(=O)(F)C(F)(F)C(F)(F)C(F)(F)C(F)(F)F", "outcome": "inactive"},
      {"molecule": "C=CC(F)(C(F)(F)F)C(F)(F)C(F)(F)F", "note": "(stereo not given)", "outcome": "inactive"},
      {"molecule": "Cc1ccccc1OP(=O)(Oc1ccccc1C)Oc1ccccc1C", "AC50": "15 µM (active)"},
      {"molecule": "CNC(=O)CSP(=O)(OC)OC", "outcome": "inactive"}
    ]}
  ]
}
